In PubChem BioAssay (EPA / NIEHS) one finds AC50 and outcome data, which are given here for four compounds.

The structures appear in SMILES notation. “And” between values parts separate entries of the source, which are not always exact repeats. Equal values may be shown once. Records with an inconclusive call do not appear. More than one record can exist for a structure, and the calls need not agree. The source made the active and inactive calls. How the source made its calls, unless noted: active means hit-call score of the fitted dose curve at least 0.9, where 1 is the maximum; inactive means score below 0.9.

The target in test [1] is Oxysterols receptor LXR-beta (Homo sapiens) (UniProt P55055). The test is described as follows: ATG_LXRb_TRANS: Attagene TRANS-FACTORIAL HepG2 Assay for human Liver X Receptor beta (LXRb) (AID 2282981; active means hit-call score of the fitted dose curve at least 0.9, where 1 is the maximum). Particulars: HepG2 Attagene TRANS GAL4-LXRb reporter, mRNA. A digest of the protocol: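 After 24 h of chemical treatment, transfected HepG2 cells yield total RNA; reporter cDNA is PCR-amplified, FAM-labelled, HpaI-cut and run on capillary electrophoresis. Signal reflects chimeric LXRb-Gal4 activity on GAL4-UAS reporters.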

The target of test [2] is Hepatocyte nuclear factor 4-alpha (Homo sapiens) (UniProt P41235). The test is described as follows: ATG_HNF4a_TRANS: Attagene TRANS-FACTORIAL HepG2 Assay for human Hepatocyte Nuclear Factor 4 alpha (HNF4a) (AID 2282982; active means hit-call score of the fitted dose curve at least 0.9, where 1 is the maximum). Particulars: HepG2 HNF4a transactivation reporter, mRNA readout. A digest of the protocol: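 Multiplexed reporter assay: transfected HepG2, 24 h exposure, total RNA → oligo(dT) RT → PCR → 6-FAM extension → HpaI digest → CE fluorescence. DMSO = negative control.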

The nature of test [3]: ATG_M_06_TRANS: Attagene TRANS-FACTORIAL HepG2 Assay for M06 Transcription Factor (Internal Marker) (AID 2282983; active means hit-call score of the fitted dose curve at least 0.9, where 1 is the maximum;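 on AC50: potency for rise in reporter mRNA above DMSO baseline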). The note with it: HepG2 Attagene TRANS M06 internal marker reporter. A digest of the protocol: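 Multi-reporter-transfected HepG2, 24 h treatment; reporter transcripts quantified via RT-PCR, primer-extension labelling and CE. DMSO-normalized gain-of-signal fit.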

Test [4] can be described thus: ATG_M_32_TRANS: Attagene TRANS-FACTORIAL HepG2 Assay for M32 Transcription Factor (Internal Marker) (AID 2282984; active means hit-call score of the fitted dose curve at least 0.9, where 1 is the maximum;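 further: transcript level of a background control reporter unit measured by RT-PCR and capillary electrophoresis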). The note with it: HepG2 Attagene TRANS M32 internal marker reporter. A digest of the protocol: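 Cell-based TRANS-format assay in HepG2: exogenous chimeric GAL4 reporter units transiently expressed, compounds applied 24 h. Reporter mRNA detected by RT-PCR plus capillary electrophoresis; this readout is an internal background marker.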

The target in test [5] is Nuclear receptor subfamily 4 group A member 2 (Homo sapiens) (UniProt P43354). The test is described as follows: ATG_NURR1_TRANS: Attagene TRANS-FACTORIAL HepG2 Assay for human Nuclear Receptor Related Protein 1 (NURR1) (AID 2282985; active means hit-call score of the fitted dose curve at least 0.9, where 1 is the maximum). Particulars: HepG2 Attagene TRANS reporter, mRNA readout. The procedure, abridged:
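Measures transcriptional activation by an exogenous NR-Gal4 chimera in transfected HepG2 liver cells. After 24 h, reporter RNA is reverse-transcribed, amplified and resolved by capillary electrophoresis; DMSO defines baseline.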

In test [6] the target is Transcriptional activator Myb (Homo sapiens) (UniProt P10242). The test is described as follows: ATG_Myb_CIS: Attagene CIS-FACTORIAL HepG2 Assay for human Myeloblastosis (Myb) Proto-Oncogene Transcription Factor (AID 2282986). Particulars: HepG2 Attagene CIS-FACTORIAL Myb reporter transcription; actives raise or lower the signal. The procedure, abridged:
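After 24 h of compound dosing, total RNA from transfected HepG2 cells is reverse-transcribed and the reporter sequences amplified, labeled and separated by capillary electrophoresis. Values come from bidirectional fitting against DMSO.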

For test [7], the target named is Nuclear respiratory factor 1 (Homo sapiens) (UniProt Q16656). The test is described as follows: ATG_NRF1_CIS: Attagene CIS-FACTORIAL HepG2 Assay for human Nuclear Respiratory Factor 1 (NRF1) Orphan Gene (AID 2282987). The note with it: HepG2 NRF1 cis-element reporter, Attagene multiplex; actives raise or lower the signal. A digest of the protocol:
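Measured: fluorescent reporter-specific RT-PCR products from transfected HepG2 cells, separated by capillary electrophoresis. Exposure lasted 24 h. Analysis used bidirectional curve fitting with DMSO as negative control.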

The nature of test [8]: ATG_NFI_CIS: Attagene CIS-FACTORIAL HepG2 Assay for human Nuclear Factor I (NFI) (AID 2282989). The note with it: HepG2 cis-regulatory reporter, NFI response element transcription; actives raise or lower the signal. A digest of the protocol:
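Reporter transcripts were measured by RT-PCR with fluorescent primer extension and capillary electrophoresis 24 h post-treatment. HepG2 cells carried transiently transfected cis-regulated reporter constructs reporting endogenous factor activity; gain or loss fitted against DMSO baseline.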

Test [9] has as its target Myc proto-oncogene protein (Homo sapiens) (UniProt P01106). The test is described as follows: ATG_Myc_CIS: Attagene CIS-FACTORIAL HepG2 Assay for human Myelocytomatosis (Myc) Proto-Oncogene Transcription Factor (AID 2282990). Particulars: HepG2, Attagene cis-reporter transcription factor activity; actives raise or lower the signal. A digest of the protocol:
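Cells of the HepG2 human liver line bear multiple cis-driven reporter transcription units. Reporter mRNA after 24 h exposure is reverse-transcribed, amplified, labelled and resolved by capillary electrophoresis, with gain- or loss-of-signal fitting relative to DMSO.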

Test [10] in a line: ATG_NRF2_ARE_CIS: Attagene CIS-FACTORIAL HepG2 Assay for human Nuclear Factor Erythroid 2 Related Factor 2 (NFR2) response to Antioxidant Response Elements (ARE) (AID 2282992). Particulars: HepG2 Attagene ARE/NRF2 reporter, transcription factor activity; actives raise or lower the signal. The procedure, abridged: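 Using transiently transfected HepG2 cells exposed for 24 h, reporter mRNA levels were determined by RT-PCR with fluorescent primer extension and capillary electrophoresis, analysed for gain or loss of signal against DMSO.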

Test [11] in a line: ATG_Oct_MLP_CIS: Attagene CIS-FACTORIAL HepG2 Assay for human Octamer-Binding Transcription Factor (Oct) (AID 2282993). Particulars: HepG2 Attagene cis-factorial Oct reporter, mRNA; actives raise or lower the signal. A digest of the protocol:
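Readout is reporter transcript level from RT-PCR with fluorescent primer extension and capillary electrophoresis, fitted in both directions against DMSO. Transfected HepG2 reporter units report endogenous factor activity after 24 h dosing.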

The target in test [12] is Cellular tumor antigen p53 (Homo sapiens) (UniProt P04637). The test is described as follows: ATG_p53_CIS: Attagene CIS-FACTORIAL HepG2 Assay for human p53 Transcription Factor (AID 2282994). The note with it: HepG2 p53 cis-element reporter, Attagene mRNA; actives raise or lower the signal. The procedure, abridged: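 In HepG2 cells, reporter transcription units under cis-regulatory promoters were transiently introduced. Following 24 h treatment, RNA was processed to labelled, digested cDNA fragments read by capillary electrophoresis; fitting was bidirectional versus DMSO.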

Test [13] in a line: BSK_3C_TissueFactor: BioMAP Diversity Plus: 3C Assay for Tissue Factor Biomarker Activity (AID 2282997). The note with it: BioMAP 3C HUVEC, tissue factor biomarker readout; actives raise or lower the signal. A digest of the protocol: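 In this endothelial system, HUVEC are treated for 24 h and Tissue Factor is assessed by ELISA, normalised to DMSO.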
Test [14] in a line: BSK_3C_uPAR: BioMAP Diversity Plus: 3C Assay for Urokinase-type plasminogen activator receptor (uPAR) Biomarker Activity (AID 2282998). The note with it: BioMAP 3C HUVEC, uPAR biomarker ELISA; actives raise or lower the signal. The procedure, abridged: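 Cell-surface uPAR on HUVEC (3C system) read by ELISA at 24 h post-treatment, with DMSO as baseline and fitting in both directions. Parallel cultures stained with SRB to flag overt cytotoxicity.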
On the technique in general: An ELISA detects its analyte on a solid surface through an enzyme-linked reagent.

Test [15] in a line: BSK_3C_VCAM1: BioMAP Diversity Plus: 3C Assay for Vascular cell adhesion molecule 1 (VCAM1) Biomarker Activity (AID 2282999). Particulars: BioMAP 3C HUVEC, VCAM1 ELISA, cytokine-stimulated; actives raise or lower the signal. The procedure, abridged: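 Activity fitted in both directions relative to DMSO, with ELISA measurement of the surface marker on primary HUVEC (3C) at 24 h post-treatment; parallel SRB staining (0.1% SRB, TCA-fixed, 560 nm) flagged overt cytotoxicity.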

Test [16] can be described thus: BSK_4H_Eotaxin3: BioMAP Diversity Plus: 4H Assay for Eotaxin 3 Biomarker Activity (AID 2283000). The note with it: primary human endothelial cells (HUVEC); actives raise or lower the signal. A digest of the protocol:
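ELISA quantitation of CCL26 (Eotaxin-3) protein from chemically dosed human vascular endothelial cells at 24 h; increases and decreases both scored relative to DMSO-treated baseline.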

Test [17] addresses human Peroxisome Proliferator-activated Receptor alpha (PPARa), PPARA (gene 5465) (UniProt Q07869). The test is described as follows: ATG_PPARa_TRANS: Attagene TRANS-FACTORIAL HepG2 Assay for human Peroxisome Proliferator-activated Receptor alpha (PPARa) (AID 2283001; active means hit-call score of the fitted dose curve at least 0.9, where 1 is the maximum). The procedure, abridged: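 Transfected HepG2 cells treated with test chemical for 24 h. RNA isolated, reverse-transcribed with oligo(dT), PCR-amplified, FAM-labelled and HpaI-digested. Fragments sized by capillary electrophoresis; gain-of-signal fit relative to DMSO.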

Test [18] concerns the target human Peroxisome Proliferator-activated Receptor delta (PPARd), PPARD (gene 5467) (UniProt Q03181). The test is described as follows: ATG_PPARd_TRANS: Attagene TRANS-FACTORIAL HepG2 Assay for human Peroxisome Proliferator-activated Receptor delta (PPARd) (AID 2283002; active means hit-call score of the fitted dose curve at least 0.9, where 1 is the maximum). The procedure, abridged:
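Cell-based TRANS reporter: HepG2, transient MRTU transfection, 24 h exposure. Readout = reporter mRNA (RT-PCR/CE, 6-FAM). Gain-of-signal fit vs DMSO control.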

A short description of test [19]: ATG_NF_kB_CIS: Attagene CIS-FACTORIAL HepG2 Assay for human Nuclear Factor Kappa B (NF-kB) (AID 2282991). Particulars: HepG2 Attagene cis-factorial NF-kB reporter mRNA; actives raise or lower the signal. The procedure, abridged:
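Fluorescence of labelled RT-PCR products separated by capillary electrophoresis gives reporter mRNA levels from transfected HepG2 cells exposed 24 h; values are fitted in both directions relative to DMSO.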

Chain of Hepatocyte nuclear factor 4-alpha (Homo sapiens) (P41235 whole entry, looked up): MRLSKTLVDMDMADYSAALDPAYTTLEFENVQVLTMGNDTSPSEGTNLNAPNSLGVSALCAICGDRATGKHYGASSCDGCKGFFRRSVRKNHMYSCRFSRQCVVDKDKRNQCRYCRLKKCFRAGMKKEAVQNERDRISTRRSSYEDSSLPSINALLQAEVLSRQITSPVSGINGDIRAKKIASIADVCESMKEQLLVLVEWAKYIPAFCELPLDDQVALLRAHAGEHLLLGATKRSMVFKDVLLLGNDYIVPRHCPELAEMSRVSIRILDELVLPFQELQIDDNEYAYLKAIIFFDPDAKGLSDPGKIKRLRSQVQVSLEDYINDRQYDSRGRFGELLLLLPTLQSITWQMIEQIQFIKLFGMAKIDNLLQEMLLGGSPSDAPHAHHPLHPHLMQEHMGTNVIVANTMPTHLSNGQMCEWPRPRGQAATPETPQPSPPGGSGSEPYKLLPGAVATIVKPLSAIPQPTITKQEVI
Chain of human Peroxisome Proliferator-activated Receptor delta (PPARd), PPARD (gene 5467) (Q03181 whole entry, looked up): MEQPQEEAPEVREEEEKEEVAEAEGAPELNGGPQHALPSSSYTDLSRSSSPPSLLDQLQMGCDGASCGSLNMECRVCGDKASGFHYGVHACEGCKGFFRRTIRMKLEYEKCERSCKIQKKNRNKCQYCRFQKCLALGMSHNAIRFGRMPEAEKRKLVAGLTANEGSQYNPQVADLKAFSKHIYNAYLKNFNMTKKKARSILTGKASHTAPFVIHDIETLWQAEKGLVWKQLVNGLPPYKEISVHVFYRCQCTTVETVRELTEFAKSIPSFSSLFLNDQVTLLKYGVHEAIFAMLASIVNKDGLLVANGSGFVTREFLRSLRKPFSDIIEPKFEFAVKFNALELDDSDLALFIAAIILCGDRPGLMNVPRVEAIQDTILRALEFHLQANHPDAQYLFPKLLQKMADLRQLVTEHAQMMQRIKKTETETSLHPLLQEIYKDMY
Chain of human Peroxisome Proliferator-activated Receptor alpha (PPARa), PPARA (gene 5465) (Q07869 whole entry, looked up, the tested form may be a part): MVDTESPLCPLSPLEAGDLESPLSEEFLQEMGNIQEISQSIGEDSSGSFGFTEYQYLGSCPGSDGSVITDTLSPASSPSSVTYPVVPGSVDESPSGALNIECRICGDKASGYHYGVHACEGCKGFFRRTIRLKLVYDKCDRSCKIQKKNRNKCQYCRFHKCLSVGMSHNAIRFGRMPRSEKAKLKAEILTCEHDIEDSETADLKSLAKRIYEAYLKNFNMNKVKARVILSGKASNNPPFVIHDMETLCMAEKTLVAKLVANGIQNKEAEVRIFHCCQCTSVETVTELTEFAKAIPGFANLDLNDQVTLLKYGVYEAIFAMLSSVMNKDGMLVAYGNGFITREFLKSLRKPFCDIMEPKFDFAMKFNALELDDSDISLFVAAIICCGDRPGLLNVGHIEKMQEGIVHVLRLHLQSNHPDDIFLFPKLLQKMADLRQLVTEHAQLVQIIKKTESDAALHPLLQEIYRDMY
Chain of Nuclear receptor subfamily 4 group A member 2 (Homo sapiens) (P43354 whole entry, looked up, the tested form may be a part): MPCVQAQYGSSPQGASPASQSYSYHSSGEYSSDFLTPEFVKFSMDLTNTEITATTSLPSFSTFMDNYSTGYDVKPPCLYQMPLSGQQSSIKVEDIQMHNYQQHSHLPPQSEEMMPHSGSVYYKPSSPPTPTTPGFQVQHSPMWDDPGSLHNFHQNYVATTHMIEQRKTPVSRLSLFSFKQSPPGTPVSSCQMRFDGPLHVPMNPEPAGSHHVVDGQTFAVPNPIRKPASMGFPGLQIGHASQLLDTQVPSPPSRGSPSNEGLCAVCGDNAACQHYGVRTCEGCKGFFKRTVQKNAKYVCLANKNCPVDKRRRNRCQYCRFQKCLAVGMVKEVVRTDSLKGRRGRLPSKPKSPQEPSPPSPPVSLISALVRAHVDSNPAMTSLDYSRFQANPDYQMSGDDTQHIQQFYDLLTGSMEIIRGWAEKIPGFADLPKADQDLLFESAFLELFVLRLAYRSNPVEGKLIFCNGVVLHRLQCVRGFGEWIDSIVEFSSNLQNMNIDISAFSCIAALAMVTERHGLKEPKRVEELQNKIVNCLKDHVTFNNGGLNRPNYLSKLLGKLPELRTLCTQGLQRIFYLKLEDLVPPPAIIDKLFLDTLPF
Chain of Cellular tumor antigen p53 (Homo sapiens) (P04637 whole entry, looked up, the tested form may be a part): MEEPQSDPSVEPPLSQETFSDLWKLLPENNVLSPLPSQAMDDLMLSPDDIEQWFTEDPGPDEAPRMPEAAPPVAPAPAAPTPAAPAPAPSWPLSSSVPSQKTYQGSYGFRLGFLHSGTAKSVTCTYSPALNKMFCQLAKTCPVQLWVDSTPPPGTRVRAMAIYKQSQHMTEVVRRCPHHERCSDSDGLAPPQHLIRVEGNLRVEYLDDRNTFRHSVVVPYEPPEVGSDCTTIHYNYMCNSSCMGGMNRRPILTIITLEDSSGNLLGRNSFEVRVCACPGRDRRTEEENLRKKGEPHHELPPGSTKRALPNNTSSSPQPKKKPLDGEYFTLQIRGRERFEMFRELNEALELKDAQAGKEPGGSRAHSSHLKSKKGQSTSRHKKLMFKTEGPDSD
Chain of Myc proto-oncogene protein (Homo sapiens) (P01106 whole entry, looked up): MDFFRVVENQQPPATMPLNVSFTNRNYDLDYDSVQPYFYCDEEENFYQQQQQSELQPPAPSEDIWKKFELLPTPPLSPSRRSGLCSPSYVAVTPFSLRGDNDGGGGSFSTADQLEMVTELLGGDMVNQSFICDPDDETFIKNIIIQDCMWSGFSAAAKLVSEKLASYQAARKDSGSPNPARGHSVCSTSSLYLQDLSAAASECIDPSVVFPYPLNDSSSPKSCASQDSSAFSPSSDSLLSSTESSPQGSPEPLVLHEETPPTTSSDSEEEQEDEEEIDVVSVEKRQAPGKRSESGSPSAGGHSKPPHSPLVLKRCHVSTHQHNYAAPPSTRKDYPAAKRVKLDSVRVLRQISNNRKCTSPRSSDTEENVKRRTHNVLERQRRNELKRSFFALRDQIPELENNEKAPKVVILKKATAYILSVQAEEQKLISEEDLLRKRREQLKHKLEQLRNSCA
Chain of Transcriptional activator Myb (Homo sapiens) (P10242 whole entry, looked up): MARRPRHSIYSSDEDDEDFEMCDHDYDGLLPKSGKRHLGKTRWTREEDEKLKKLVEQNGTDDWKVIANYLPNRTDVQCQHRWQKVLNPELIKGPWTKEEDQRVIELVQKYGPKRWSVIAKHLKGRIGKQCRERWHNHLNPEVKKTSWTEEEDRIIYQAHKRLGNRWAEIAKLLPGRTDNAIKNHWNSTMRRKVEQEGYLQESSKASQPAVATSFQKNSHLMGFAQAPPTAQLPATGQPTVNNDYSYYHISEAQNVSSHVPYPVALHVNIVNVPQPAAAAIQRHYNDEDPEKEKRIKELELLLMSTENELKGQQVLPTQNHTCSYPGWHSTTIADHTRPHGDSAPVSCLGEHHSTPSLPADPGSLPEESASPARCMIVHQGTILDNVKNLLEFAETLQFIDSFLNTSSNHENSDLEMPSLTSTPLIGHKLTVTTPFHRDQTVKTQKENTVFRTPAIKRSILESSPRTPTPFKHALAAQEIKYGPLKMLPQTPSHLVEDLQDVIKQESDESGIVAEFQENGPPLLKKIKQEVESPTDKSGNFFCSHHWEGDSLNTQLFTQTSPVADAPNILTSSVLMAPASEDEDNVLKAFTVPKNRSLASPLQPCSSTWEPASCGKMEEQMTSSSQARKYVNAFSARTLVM
Chain of Nuclear respiratory factor 1 (Homo sapiens) (Q16656 whole entry, looked up): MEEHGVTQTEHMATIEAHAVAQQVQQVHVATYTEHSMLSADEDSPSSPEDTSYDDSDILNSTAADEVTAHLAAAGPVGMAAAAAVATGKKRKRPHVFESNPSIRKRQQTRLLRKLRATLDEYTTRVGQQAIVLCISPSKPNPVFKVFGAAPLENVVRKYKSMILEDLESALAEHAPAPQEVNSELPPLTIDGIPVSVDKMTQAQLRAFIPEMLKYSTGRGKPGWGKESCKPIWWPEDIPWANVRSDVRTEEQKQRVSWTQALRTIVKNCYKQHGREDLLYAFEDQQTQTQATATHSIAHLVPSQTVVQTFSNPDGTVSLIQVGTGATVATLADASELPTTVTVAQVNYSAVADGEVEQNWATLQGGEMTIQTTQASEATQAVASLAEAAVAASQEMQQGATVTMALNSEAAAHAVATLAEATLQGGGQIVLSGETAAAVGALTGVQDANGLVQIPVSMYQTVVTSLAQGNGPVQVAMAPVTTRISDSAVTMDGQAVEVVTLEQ
Chain of Oxysterols receptor LXR-beta (Homo sapiens) (P55055 whole entry, looked up, the tested form may be a part): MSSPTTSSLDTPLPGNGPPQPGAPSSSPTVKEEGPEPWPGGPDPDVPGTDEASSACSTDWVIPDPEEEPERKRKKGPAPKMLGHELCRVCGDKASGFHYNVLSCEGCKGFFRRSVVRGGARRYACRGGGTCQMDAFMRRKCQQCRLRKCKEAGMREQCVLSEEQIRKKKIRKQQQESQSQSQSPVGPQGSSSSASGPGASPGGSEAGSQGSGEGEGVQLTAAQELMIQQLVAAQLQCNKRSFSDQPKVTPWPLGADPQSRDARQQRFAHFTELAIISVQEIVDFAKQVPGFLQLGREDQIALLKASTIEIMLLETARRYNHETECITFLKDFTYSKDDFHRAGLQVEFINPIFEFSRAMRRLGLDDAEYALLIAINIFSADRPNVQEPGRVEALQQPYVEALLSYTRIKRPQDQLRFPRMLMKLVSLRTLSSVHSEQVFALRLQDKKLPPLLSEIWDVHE

On to `NC(=NCCCCCCN=C(N)/N=C(\N)Nc1ccc(Cl)cc1)/N=C(\N)Nc1ccc(Cl)cc1`, for which the concentration at half-maximal activity (AC50) (commonly the midpoint of the concentration-response curve, whichever way the signal moves) in test [1] is 24.1 µM (active); in test [2] it was 25.7 µM (active); in [3], 23.3 µM (active); in test [6] it was 18.3 µM (active) and 48.2 µM (active); in [7], 7.2 µM (active) and 38.6 µM (active); in test [9], 90.5 µM (active) and 24.6 µM (active). Further, the half-maximal activity concentration (AC50) in test [10] was 2.26 µM (active); in [11], 23.5 µM (active); in test [12], 8.29 µM (active) and 8.25 µM (active); in test [13], 4.88 µM (active); in test [14], 2.61 µM (active); in [15] it was 7.92 µM (active). The concentration at half-maximal activity (AC50) was 5.53 µM (active) in test [16] and 24.5 µM (active) in [18]. In addition, the compound was classed as inactive in test [1], in test [2], in [3], in test [4], in [5] and in test [6]. The result in test [7], in [8], in [9], in [10], in test [11] and in test [12] was inactive. Moreover, the result in test [17] and in test [18] was inactive.
Turning to `Cc1ccc2ccc3ccc(C)cc3c2c1`, the result in test [1], in test [2], in test [3], in [5], in [6] and in test [7] was inactive. Also, the compound was called inactive in test [8], in test [9], in test [19], in test [11], in test [12] and in test [17]. Besides, the compound was classed as inactive in [18]. Moreover, the AC50 in [10] was 61.3 µM (active).
Turning to `O=CC(F)(F)C(F)(F)C(F)(F)F`, the outcome in [1], in test [2], in test [4], in [5], in test [6] and in test [7] was inactive. The compound was classed as inactive in test [9], in test [19], in [10], in test [11], in [12] and in test [18].
Turning to `Cc1cc(C(=C2C=CC(=Nc3ccc(S(=O)(=O)O)cc3)C=C2)c2ccc(Nc3ccc(S(=O)(=O)O)cc3)cc2)cc(S(=O)(=O)O)c1N`, the result in test [1], in [2], in test [3], in test [4], in test [6] and in test [7] was inactive. Also, the call in test [8], in test [9], in test [19], in test [10], in test [11] and in test [12] was inactive. The result in [17] and in test [18] was inactive.
